Composite z-score and z-score data for 27 compounds are collected here from PubChem BioAssay.

Calls of active or inactive are those of the source. Unless noted, no rule for the calls is given here.

Experiment [1] deals with XIP peptide (Xip251-270) binding. Put plainly: small-molecule binders of XIP peptide, primary screen, biochemical, small-molecule microarray, fluorescence 635/667 nm, 0.1 µg/mL protein (AID 1182). The note with it: fluorescent protein binding, 635 nm, higher = more signal, called active from +8 up or from −8 down.
Experiment [2] deals with XIP peptide (Xip251-270). In words: small-molecule binders of XIP peptide, primary screen, biochemical, small-molecule microarray, fluorescence 635/667 nm, 0.5 µg/mL protein (AID 1183). The note with it: small-molecule microarray binding, fluorescence 635 nm; higher = more signal.
The nature of experiment [3]: Plasmodium falciparum growth inhibition, primary screen, strain 3D7, DAPI fluorescence, 100 nL (AID 1184).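 Also: parasites grown inside human red blood cells in medium with human serum.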 The note with it: P. falciparum 3D7 growth, 3 d, higher = more signal.
For experiment [4], the target named is Homeobox protein Hox-A13 (Mus musculus) (UniProt Q62424). In words: inhibitors of HoxA13-DNA binding, primary screen, biochemical, fluorescence polarization, labeled oligonucleotide (AID 1185). The note with it: 15 min, higher = more signal, called active from +8 up or from −8 down. On the technique in general: In fluorescence polarisation assays a small probe gives low polarisation when free and higher when bound to something large.

The nature of experiment [5]: inhibitors of hydroxyurea-induced Chk1 phosphorylation, primary screen, imaging, HeLa, phospho-Chk1 antibody, percent positive cells (AID 1186). The note with it: hydroxyurea-induced phospho-Chk1 immunofluorescence imaging, higher = more signal.
Experiment [6] is described as follows: inhibitors of hydroxyurea-induced Chk1 phosphorylation, primary screen, imaging, HeLa, phospho-Chk1 nuclear intensity (AID 1187). The note with it: hydroxyurea-induced phospho-Chk1 immunofluorescence imaging, higher = more signal.

Sequence of Homeobox protein Hox-A13 (Mus musculus) (Q62424 whole entry, looked up): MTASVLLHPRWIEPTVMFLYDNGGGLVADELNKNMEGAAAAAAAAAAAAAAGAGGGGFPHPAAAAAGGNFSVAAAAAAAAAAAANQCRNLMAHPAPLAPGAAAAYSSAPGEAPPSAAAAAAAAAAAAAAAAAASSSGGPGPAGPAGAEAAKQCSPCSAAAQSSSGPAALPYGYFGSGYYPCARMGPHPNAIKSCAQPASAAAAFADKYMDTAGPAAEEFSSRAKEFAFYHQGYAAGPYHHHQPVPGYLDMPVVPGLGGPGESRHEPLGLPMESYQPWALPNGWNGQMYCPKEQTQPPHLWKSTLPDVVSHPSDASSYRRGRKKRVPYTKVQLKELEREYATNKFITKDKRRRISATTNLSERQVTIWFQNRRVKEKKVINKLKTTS

As to `CCCCC(=C=CC[C@H](O)c1cccc(OCCO)c1)C[C@H](O)c1cc(Cl)cc(Cl)c1O`, the composite z-score was 0.878 (inactive) in experiment [1] and 0.592 in experiment [2]. Besides, the z-score in experiment [3] was -1.16; in experiment [4] it was -4.28 (inactive); in experiment [5], -0.755 (inactive); in experiment [6] it was 0.0773 (inactive).
On to `CC1CC/C=C\[C@H]2OC34C=CCN(C(C)C)C(=O)[C@H]3N(C(C)CO)C(=O)[C@@H]4C2C(=O)O1` (some centres not stated), for which the composite z-score was -0.275 (inactive) in experiment [1] and 0.384 in experiment [2]. Besides, the z-score was -0.577 in experiment [3], -5.82 (inactive) in experiment [4], -0.829 (inactive) in experiment [5] and -0.249 (inactive) in experiment [6].
Take `CCCCC(=C=CC[C@@H](O)c1ccc(OCCO)cc1)CCO`: the figures for the composite z-score in experiment [1] and in experiment [2] were 0.218 (inactive) and 0.336, respectively. Also, the z-score in experiment [3] is -1.39; in experiment [4] it was -3.71 (inactive); in experiment [5], 0.102 (inactive); in experiment [6] it was 0.509 (inactive).
Regarding `C=C(C)C1CN([C@H](CO)c2ccccc2)C(=O)/C1=C\c1ccccc1` (some centres not stated), the composite z-score in experiment [1] was -0.598 (inactive); in experiment [2] it was 0.36. Also, the z-score in experiment [3] was -1.9; in experiment [4], -1.05 (inactive); in experiment [5], -0.484 (inactive); in experiment [6], -0.234 (inactive).
In the case of `COc1ccc([Si](C)(C)[C@H]2[C@H](CC(=O)N(CCO)Cc3ccccc3)O[C@@]3(C(=O)N(Cc4ccc(N5C(=O)c6cccc7cccc5c67)cc4)c4ccccc43)[C@@H]2C)cc1`, the composite z-score was 1.74 (inactive) in experiment [1] and 0.587 in experiment [2]. In addition, the z-score in experiment [3] is -2.11; in experiment [4], -1.38 (inactive); in experiment [5], -0.664 (inactive); in experiment [6], -0.393 (inactive).
In the case of `COc1cc2c(cc1OC)CN(C(=O)[C@@H]1[C@H]3C(=O)O[C@H](c4ccccc4)[C@H](c4ccccc4)N3[C@H](c3ccc(O)cc3)[C@@]13C(=O)Nc1ccc(C#CC4=CCCCC4)cc13)CC2`, the values for the composite z-score in experiment [1] and in experiment [2] were 0.715 (inactive) and 0.535, respectively. The z-score in experiment [3] is -0.75; in experiment [4], 2.74 (inactive); in experiment [5], 0.0655 (inactive); in experiment [6], 0.407 (inactive).
Regarding `C=C(C(=O)CC[C@@H](OC(=O)c1ccccc1-c1ccccc1C(=O)O)c1cccc(OCCO)c1)C(C)C`, the composite z-score in experiment [1] was 0.0145 (inactive); in experiment [2], 0.25. For the same compound, the z-score in experiment [3] is -2.01; in experiment [4], -4.86 (inactive); in experiment [5] it was -0.0826 (inactive); in experiment [6] it was -0.0465 (inactive).
Turning to `CCOC(=O)C[C@H]1[C@H](OC(=O)c2ccccc2-c2ccccc2)[C@@H](NC(=O)CC(C)C)c2cc(OCCCO)ccc2N1C(=O)c1ccccc1`, the composite z-score in experiment [1] is 0.539 (inactive); in experiment [2], 0.649. Moreover, the z-score was -0.966 in experiment [3], -4.48 (inactive) in experiment [4], -0.439 (inactive) in experiment [5] and -0.151 (inactive) in experiment [6].
Consider `C=CCOC(=O)[C@H]1[C@@H]2C(=O)O[C@@H](c3ccccc3)[C@@H](c3ccccc3)N2[C@@H](c2ccc(OCCOC(=O)[C@H]3C[C@H]4C(=O)NCC(=O)N4[C@H]3c3cccc(OCCO)c3)cc2)[C@]12C(=O)Nc1ccc(I)cc12`, for which the figures for the composite z-score in experiment [1] and in experiment [2] were 0.585 (inactive) and 0.649, respectively. The z-score in experiment [3] is -1.8; in experiment [4] it was 0.871 (inactive); in experiment [5], -1.38 (inactive); in experiment [6] it was -1.12 (inactive).
Consider `O=C/C=C/c1ccc(-c2ccccc2)cc1`, for which the composite z-score is -1.46 (inactive) in experiment [1] and -0.548 in experiment [2]. The z-score was 0.886 in experiment [3], -1.34 (inactive) in experiment [4], 0.236 (inactive) in experiment [5] and 0.792 (inactive) in experiment [6].
Regarding `COc1cc(CO)cc(I)c1O[C@H]1C=C(C(=O)NCCO)C[C@@H](N(CCN2CCOCC2)C(=O)C2CCCO2)[C@@H]1O` (some centres not stated), the figures for the composite z-score in experiment [1] and in experiment [2] were 0.0188 (inactive) and 0.0326, respectively. Moreover, the z-score is 0.0945 in experiment [3], -1.59 (inactive) in experiment [4], -0.866 (inactive) in experiment [5] and -0.723 (inactive) in experiment [6].
`CCOC(=O)C[C@H]1[C@H](OC(=O)c2ccc(-c3ccccc3)cc2)[C@@H](NC(=O)C2CCCCC2)c2cc(OCCCO)ccc2N1C(=O)Cc1ccc(OC)cc1`: the composite z-score is -0.344 (inactive) in experiment [1] and -0.355 in experiment [2]. Moreover, the z-score in experiment [3] is -0.0911; in experiment [4], -2.2 (inactive); in experiment [5], -0.0566 (inactive); in experiment [6], 0.295 (inactive).
As for `CC(C)C[C@H]1NC(=O)CNC(=O)[C@@]23C(=O)N[C@@H](Cc4ccccc4)C2[C@H](C)[C@@]2(C)O[C@H]2C3/C=C/C/C=C\CNC1=O` (some centres not stated), the composite z-score was 0.282 (inactive) in experiment [1] and 0.685 in experiment [2]. Also, the z-score in experiment [3] is 0.933; in experiment [4], -5.94 (inactive); in experiment [5], -0.386 (inactive); in experiment [6], -0.0588 (inactive).
As to `C=C(C(=O)CC[C@@H](OC(=O)c1ccccc1-c1ccccc1C(=O)O)c1ccc(OCCO)cc1)C(C)C`, the results for the composite z-score in experiment [1] and in experiment [2] were -0.206 (inactive) and 0.568, respectively. For the same compound, the z-score is -2.12 in experiment [3], -5.47 (inactive) in experiment [4], 0.468 (inactive) in experiment [5] and 0.59 (inactive) in experiment [6].
Turning to `[N-]=[N+]=NCc1ccccc1C[C@]1(C(=O)N2CCCCC2)COC(c2ccc(OCCCO)cc2)=N1`, the results for the composite z-score in experiment [1] and in experiment [2] were -0.061 (inactive) and 0.652, respectively. For the same compound, the z-score was -2.29 in experiment [3], -6.04 (inactive) in experiment [4], -0.749 (inactive) in experiment [5] and -0.928 (inactive) in experiment [6].
In the case of `COCCOC(=O)N1C(=O)[C@@]2(c3cc(C#CCNC(N)=O)ccc31)[C@H](C(=O)N1CCN(c3ncccn3)CC1)[C@H]1C(=O)O[C@H](c3ccccc3)[C@H](c3ccccc3)N1[C@@H]2c1ccc(O)cc1`, the composite z-score was -0.417 (inactive) in experiment [1] and 0.288 in experiment [2]. Also, the z-score in experiment [3] was 0.614; in experiment [4] it was -0.508 (inactive); in experiment [5], -0.171 (inactive); in experiment [6], -0.206 (inactive).
As to `O=C1NC(=O)C2C1C=CC(C(O)C(O)CO)N2Nc1ccccn1` (configuration not stated), the composite z-score in experiment [1] is -0.325 (inactive); in experiment [2], 0.129. In addition, the z-score in experiment [3] is 0.488; in experiment [4], -0.781 (inactive); in experiment [5], -0.163 (inactive); in experiment [6], -0.239 (inactive).
With `CC(C)C[C@@H]1NC(=O)[C@@H]2C[C@H](C(=O)NCCCCCCNC(=O)CS)[C@H](c3ccc(O)cc3)N2C1=O`, the composite z-score is 3.03 (inactive) in experiment [1] and 0.843 in experiment [2]. Further, the z-score in experiment [3] is -1.19; in experiment [4], -2.01 (inactive); in experiment [5] it was -0.265 (inactive); in experiment [6], -0.1 (inactive).
`Cc1ccc(S(=O)(=O)N2[C@@H](c3ccccc3)C(C(=O)O)=C[C@H]2C(C)(C)C)cc1`: the values for the composite z-score in experiment [1] and in experiment [2] were 1.11 (inactive) and 0.792, respectively. Also, the z-score in experiment [3] was -1.04; in experiment [4], -5.12 (inactive); in experiment [5], 0.694 (inactive); in experiment [6], 0.0696 (inactive).
In the case of `[N-]=[N+]=Nc1ccccc1C[C@@]1(C(=O)NCc2ccccc2)N=C(c2ccc(OCCCO)cc2)O[C@@H]1c1ccccc1`, the composite z-score in experiment [1] was -0.116 (inactive); in experiment [2], 0.746. The z-score in experiment [3] was -2.51; in experiment [4] it was -2.4 (inactive); in experiment [5], -0.603 (inactive); in experiment [6], -0.942 (inactive).
In the case of `CC(C)C[C@@H]1NC(=O)[C@H]2C[C@@H](C(=O)O)[C@@H](c3cccc(OCCO)c3)N2C1=O`, the results for the composite z-score in experiment [1] and in experiment [2] were 0.693 (inactive) and 0.737, respectively. Moreover, the z-score was -0.404 in experiment [3], -2.46 (inactive) in experiment [4], -0.03 (inactive) in experiment [5] and -0.134 (inactive) in experiment [6].
With `COc1ccc(CCNC(=O)[C@@H]2c3ccccc3C(=O)N(Cc3cc(F)cc(C(F)(F)F)c3)[C@H]2c2ccc(CO)cc2)cc1`, the composite z-score was 0.614 (inactive) in experiment [1] and 0.906 in experiment [2]. Besides, the z-score is -1.42 in experiment [3], -3.95 (inactive) in experiment [4], -0.0525 (inactive) in experiment [5] and 0.275 (inactive) in experiment [6].
For the compound `O=C1C2C=CC(C(O)C3CCCCC3)N(Nc3ccccc3F)C2C(=O)N1c1ccccc1` (configuration not stated), the composite z-score in experiment [1] is 0.352 (inactive); in experiment [2], 0.738. Besides, the z-score in experiment [3] was -0.193; in experiment [4] it was 0.182 (inactive); in experiment [5], 0.0253 (inactive); in experiment [6], 0.0942 (inactive).
With `COc1ccc([Si](C)(C)[C@H]2[C@H](CC(=O)N(CCO)Cc3ccccc3)O[C@@]3(C(=O)N(Cc4cccc(N5CCCCC5=O)c4)c4ccccc43)[C@@H]2C)cc1`, the composite z-score is 2.13 (inactive) in experiment [1] and 0.587 in experiment [2]. For the same compound, the z-score in experiment [3] is -2.59; in experiment [4] it was -0.38 (inactive); in experiment [5], -0.929 (inactive); in experiment [6] it was -0.607 (inactive).
Regarding `COCCOC(=O)N1C(=O)[C@@]2(c3cc(C#CC4(O)CCCCCC4)ccc31)[C@H](C(N)=O)[C@H]1C(=O)O[C@H](c3ccccc3)[C@H](c3ccccc3)N1[C@@H]2c1ccc(OCCO)cc1`, the figures for the composite z-score in experiment [1] and in experiment [2] were 1.56 (inactive) and 0.73, respectively. In addition, the z-score in experiment [3] is -1.62; in experiment [4], -0.51 (inactive); in experiment [5], -0.0908 (inactive); in experiment [6], -0.524 (inactive).
As for `CC(C)(C)OC(=O)CC[C@]1(C(N)=O)N=C(c2ccc(OCCCO)cc2)O[C@H]1c1ccccc1N=[N+]=[N-]`, the composite z-score in experiment [1] is 0.466 (inactive); in experiment [2], 0.351. Besides, the z-score was 0.129 in experiment [3], -6.52 (inactive) in experiment [4], -0.373 (inactive) in experiment [5] and -0.285 (inactive) in experiment [6].
For the compound `C=CC[C@]1(C(N)=O)N=C(c2ccc(OCCCO)cc2)O[C@H]1c1ccccc1N=[N+]=[N-]`, the results for the composite z-score in experiment [1] and in experiment [2] were 1.26 (inactive) and 0.688, respectively. The z-score in experiment [3] was -1.98; in experiment [4], -5.2 (inactive); in experiment [5] it was -0.37 (inactive); in experiment [6], -0.532 (inactive).
